Pf growth 48h: P. falciparum growth inhibition at 48 hours (one generation); Potency, µM (doses to about 28.7 µM), for the others: at the top dose activity change, negative = inhibition, usual class: inhibitors; P. falciparum luciferase growth in erythrocytes, 48 h; hit rate 5.9% among 310,000; active means well fitted inhibition curve with a large enough effect; inconclusive means small, poorly fitted or top-dose-only effect, or another doubt; inactive means no such curve, though single readings can be large or run the other way; further: on the % scale 0 is the no-effect control and ±100 the full control effect
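Parasite viability was followed by luminescence of a genomically integrated firefly luciferase. Cultures held 0.1% parasitemia at 2% hematocrit (final), incubated under 5% CO2 at 37 C.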
SARS PLP yeast: blocks SARS-CoV papain-like protease in a yeast assay; S. cerevisiae expressing SARS-CoV PLpro, growth rescue; Potency, µM (highest dose often 32.9 µM), for the others: at the highest dose activity, positive = growth rescue, hits mostly activators; hit rate 0.19% among 330,000; AID 485353; further: 0% is about no effect; nearly all actives have a fitted effect of over 55% in size
NS1 inh: influenza NS1 inhibition | Potency, µM (titrated, usually from 46.1 µM), for inactives: top-dose activity, positive = more growth | hit rate 0.4% among 270,000 | AID 2326; further: actives are rising curves; nearly all actives have a fitted effect of over 50% in size
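Recovery from NS1-induced slow growth read by OD600 in budding yeast switched to galactose assay medium (pH 6.0, -URA) at 1:100 dilution. Compound 23 nl per well; the matching strain lacking NS1 serves as control.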
Pf growth 96h: P. falciparum growth inhibition at 96 hours; P. falciparum luciferase reporter growth, 96 h; Potency, µM (highest dose often 28.7 µM), inactives show top-dose activity change, negative = inhibition, hits mostly inhibitors; hit rate 6.9% among 320,000; active means well fitted inhibition curve with a large enough effect; inconclusive means small, poorly fitted or top-dose-only effect, or another doubt; inactive means no such curve, though single readings can be large or run the other way; further: on the % scale 0 is the no-effect control and ±100 the full control effect
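Erythrocytes infected with luciferase-expressing P. falciparum were dispensed at 2% hematocrit and 0.05% parasitemia (final), then incubated with compounds 96 hours at 37 C in 5% CO2. Luminescence after detection reagent addition reported growth.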
Starred values were filed as active, the others as inactive; ? = inconclusive; . = not tested or not shown; ! = not active in a repeat; [ ] = remark or other dose. Most compounds without a hit are left out; they make up all but 10% or so of the library. Unless noted, the call rests on the fitted dose curve. Potency means the concentration at half of the fitted maximal effect.

SMILES	Pf growth 48h	SARS PLP yeast	NS1 inh	Pf growth 96h
O=S(=O)(c1ccc(Br)cc1)N1CCCC1c1nc2ccccc2s1 (stereo unspecified)	10µM*	-6%	-6%	?
CN(C)CCN1C(=O)C2C(C(=O)Nc3cc(Cl)cc(Cl)c3)C3C=CC2(O3)C1C(=O)NC1CCCCC1 (stereo unspecified)	?	0%	-10%	?
O=C(Nc1nc2ccccc2s1)C1CCN(S(=O)(=O)c2cc([N+](=O)[O-])ccc2Cl)CC1	?	-1%	-2%	?
Clc1ncnc2scc(-c3ccc(Br)cc3)c12	0.83µM*	10%	-4%	0.33µM*
Cc1noc(C)c1CSCC(=O)Nc1cc(S(=O)(=O)N2CCOCC2)ccc1OC(C)C	?	8%	.	?
Cc1ccc(N(Cc2cc3ccccc3[nH]c2=O)C(=O)c2cccs2)cc1C	12µM*	1%	0%	?
COc1ccc(OCC(=O)Nc2cc(NC(=O)c3ccco3)ccc2OC)cc1	?	-1%	-7%	8.3µM*
CCCCN1C(=O)N(c2nnc(C(C)(C)C)s2)C(O)C1c1ccc(C)cc1 (stereo unspecified)	8.3µM*	-2%	-2%	10µM*
CCS(=O)(=O)c1nc(S(=O)(=O)c2ccc(C)cc2)c(N2CC(C)CC(C)C2)s1 (stereo unspecified)	?	-5%	19%	?
CCOC(=O)/C(C#N)=C\C1=C(N2CCCC2)CC(C)(CC)OC1 (stereo unspecified)	-19%	9%	4%	?
COc1ccc(NS(=O)(=O)c2cc(NC(=O)c3ccco3)ccc2N2CCCC2)cc1	?	21%	?	?
COc1cccc(NC(=S)NNC(=O)c2c([N+](=O)[O-])c(C)nn2C)c1	15%	-17%	-4%	0%
O=C(COC(=O)c1ccc(F)cc1Cl)NC1CCS(=O)(=O)C1 (stereo unspecified)	7%	-2%	.	5%
Oc1ccccc1N=Nc1ccccc1O	2.6µM*	-24%	.	68%
CCCCc1c(O)nc2ccccn2c1=O	?	-7%	8%	12µM*
CC(=O)Oc1ccc2cc(-c3ccccc3)c(=O)oc2c1	28%	-1%	-2%	79%
Cc1ccc2nc(Cl)c(C#N)cc2c1	41%	0%	5%	-5%
CCNC(=S)Nc1ccc(N(c2ccccc2)C(C)C)cc1	0%	0%	-5%	.
CC(=O)N1CCC2(CC1)C(C#N)=C(N)Oc1n[nH]c(CSc3ccc(C)cc3)c12	32%	0%	-1%	6.6µM*
CC(C)/C=C1\CC/C(=C\c2cccnc2)C1=O	?	-12%	.	158%
OCCC1CN(Cc2ccccc2O)CCN1CCCc1ccccc1 (stereo unspecified)	6.6µM*	?	-25%	-10%
Cc1cc(C(=O)NC2CC(C)(C)Cc3c2cnn3-c2cccc(F)c2)nn1C (stereo unspecified)	-8%	1%	-13%	2%
Cc1cc(C)n(-c2nc3ccccc3nc2N2CCCCCC2)n1	?	-10%	-8%[9.22 µM]	-14%
CSc1nc2c(c(=O)n1Cc1ccccc1)SC(C)C2 (stereo unspecified)	12µM*	-7%	-46%	-12%
Cc1cc(=O)n2nc(N3CCC(C(=O)NCc4ccccc4F)CC3)sc2n1	-6%	11µM*	9%	?
SMILES	Pf growth 48h	SARS PLP yeast	NS1 inh	Pf growth 96h
CC1CN(S(=O)(=O)c2cccc(C(=O)Nc3cc(Cl)ccc3N3CCOCC3)c2)CC(C)O1 (stereo unspecified)	9.3µM*	3%	.	9.3µM*
COc1ccc(CCNCC(=O)Nc2ccccc2C(F)(F)F)cc1	13µM*	-1%	.	-28%
COc1ccc(S(=O)(=O)NC2CC(C)(C)NC(C)(C)C2)c2ccccc12	?	0%	17%	2%
Cc1cc(NCCCCO)n2c(nc3ccccc32)c1C#N	10µM*	3%	-4%	27%
CCOC(=O)c1[nH]c(C)c(C(=O)N2CCN(c3ccc(OC)cc3)CC2)c1C	10%	3%	.	-17%
COC(=O)c1cc(NCc2cccs2)ccc1N1CCOCC1	-6%	-2%	-3%	8.3µM*
CCc1ccc(S(=O)(=O)Nc2ccc(O)c3ccccc23)cc1	9.3µM*	-3%	2%	8%
CCOC(=O)C1CCN(S(=O)(=O)c2ccc3c(c2)NC(=O)CS3)CC1	-7%	0%	-5%	61%
CCc1nnc(NC(=O)CN2CCN(Cc3ccccc3Cl)CC2)s1	0%	-10%	8%	-8%
c1cnc2c(OCc3nc4ccccc4[nH]3)cccc2c1	53%	-19%	-38%	8.3µM*
O=C(O)COc1ccccc1/C=N/NC(=O)Cc1ccccc1	-10%	0%	?	10µM*
O=c1[nH]c(NCc2ccccc2)nc2c1CCC2	-21%	9%	-7%	15µM*
Cc1ccc(C)c(N2CCN(c3ccc4cc(S(=O)(=O)N5CCCCC5)ccc4n3)CC2)c1	1%	4%	5%	9.3µM*
CCCOc1cccc(C2C(C(=O)c3cccs3)=C(O)C(=O)N2Cc2cccnc2)c1 (stereo unspecified)	?	0%	13%	33%
CC1CC(NC(=O)c2cc3c(=O)n4ccccc4nc3n2C)CC(C)(C)C1 (stereo unspecified)	12µM*	10%	-11%	0%
Cn1c(CSCc2ccccc2)nnc1SCC(=O)Nc1nccs1	?	1%	2%	5.9µM*
COc1cc(/C=N/NC(=O)/C(=C\c2ccc([N+](=O)[O-])cc2)NC(=O)c2ccccc2)cc(OC)c1O	.	6%	26%	.
COc1ccccc1C(=O)NCC(=O)NCC1(N2CCCCC2)CCCCC1	34%	2%	.	30%
Oc1cc2cc(CCN3CCN(c4nsc5ccccc45)CC3)c(Cl)cc2[nH]1	13µM*	.	.	11µM*
Cc1ccc2cc(CN(Cc3ccco3)C(=O)C3CCCCC3)c(=O)[nH]c2c1C	?	-4%	-7%	6%
O=C1CCCN1CC1CCN(Cc2nc(CC3CC3)no2)CC1	?	1%	2%	?
Cc1ccc2oc(=O)n(CCCOc3ccccc3C)c2c1	23%	-1%	-6%	-1%
CC(c1ccccc1)n1cc(C(=O)NCc2ccncc2)nn1 (stereo unspecified)	-19%	-4%	-1%	13%
O=C1[C@@H]2Cc3c([nH]c4ccccc34)C(c3ccc(Cl)cc3)N2C(=O)CN1CCO (stereo partly specified)	?	-2%	-4%	10%
CC(C)(C)NC(=O)[C@@H]1C[C@@H]2CCCC[C@@H]2CN1C[C@@H](O)[C@H](Cc1ccccc1)NC(=O)[C@H](CC(N)=O)NC(=O)c1ccc2ccccc2n1	?	2%	-17%	15µM*
CC(C)NC(=O)C1CCN(c2ccc(S(=O)(=O)N3CCOCC3)cc2Cl)CC1	-21%	-1%	-6%	?
CCCCc1nc(Cl)c(CO)n1Cc1ccc(-c2ccccc2-c2nn[nH]n2)cc1	13µM*!	-1%	18%	7.6µM*
